PubChem BioAssay (Tox21)
Records with an inconclusive call do not appear. Where a call stands in place of a potency, no number is given. Active and inactive are the calls of the source. Unless noted, calls follow the shape of the dose curve; as a rule, active = well fitted curve in the direction sought with a large enough effect in the repeat runs; inconclusive = weak or mixed curves; inactive = no such curve, though single readings can be large; an effect the other way counts as inactive or inconclusive.

Assays:
[1] = qHTS assay to identify small molecule antagonists of the glucocorticoid receptor (GR) signaling pathway - cell viability counter screen (AID 720693); also: nearly all actives have a fitted effect of over 55% in size
[2] = qHTS assay for identifying genotoxic compounds that show differential cytotoxicity against isogenic chicken DT40 cell lines with known DNA damage response pathways - wild type cell line (AID 743012); also: nearly all actives have a fitted effect of over 60% in size; also: potency is read from the fitted curve at half-maximal effect
Summary of the method: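 Cytotoxicity in repair-proficient parental chicken DT40 cells serves as the comparator for Rad54/Ku70- and Rev3-deficient lines. Cells were exposed to compounds for 40 h at 37 C/5% CO2, and ATP-based luminescence (CellTiter-Glo) measured viability.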

[3] = qHTS assay for identifying genotoxic compounds that show differential cytotoxicity against isogenic chicken DT40 cell lines with known DNA damage response pathways - Rev3 mutant cell line (AID 743014); also: nearly all actives have a fitted effect of over 55% in size; also: potency is read from the fitted curve at half-maximal effect
[4] = qHTS assay to identify small molecule antagonists of the androgen receptor (AR) signaling pathway - cell viability counter screen (AID 743033; also: nearly all actives have a fitted effect of over 45% in size)
[5] = qHTS assay to identify small molecule antagonists of the androgen receptor (AR) signaling pathway using the MDA cell line - cell viability counter screen (AID 743041; also: nearly all actives have a fitted effect of over 45% in size)
Summary of the method: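 Compound exposure lasted 16 h at 37C in MDA-kb2 AR-luc cells stimulated with R1881. Protease-based CellTiter-Fluor reagent was applied for the final 30 min and fluorescence measured.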

[6] = qHTS assay to identify small molecule antagonists of the thyroid receptor (TR) signaling pathway - cell viability counter screen (AID 743064); also: nearly all actives have a fitted effect of over 50% in size
Summary of the method: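 CellTiter-Fluor readout, 30 min at 37 °C/5% CO2, following 23.5 h incubation of GH3.TRE-Luc cells with test compound and 1 nM T3 (final).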

[7] = qHTS assay to identify small molecule antagonists of the thyroid receptor (TR) signaling pathway (AID 743065); also: series mostly up to about 70 µM; nearly all actives have a fitted effect of over 55% in size
Summary of the method: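 GH3.TRE-Luc rat pituitary cells (two TREs driving luciferase) were dosed with compound, then stimulated with 1 nM T3 (final) for 23.5 h at 37 C. ONE-Glo luminescence was the read-out, with CellTiter-Fluor fluorescence as the cytotoxicity counter-screen.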

[8] = system: thyroid hormone receptor (rat, GH3 cells); test: qHTS assay to identify small molecule agonists of the thyroid receptor (TR) signaling pathway (AID 743066; calls by dose curve)
[9] = qHTS assay to identify small molecule antagonists of the estrogen receptor alpha (ER-alpha) signaling pathway - cell viability counter screen (AID 743074; calls by dose curve; also: nearly all actives have a fitted effect of over 45% in size)
[10] = qHTS assay to identify small molecule antagonists of the estrogen receptor alpha (ER-alpha) signaling pathway using the BG1 cell line - cell viability counter screen (AID 743081);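 also: compound given together with 17beta-estradiol as the ER stimulus; series mostly up to about 70 µM; nearly all actives have a fitted effect of over 45% in size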
Aromatase (Homo sapiens) = Aromatase (Homo sapiens) (UniProt P11511); test: qHTS assay to identify aromatase inhibitors (AID 743083); also: series mostly up to about 70 µM; nearly all actives have a fitted effect of over 55% in size
Sequence of Aromatase (Homo sapiens) (P11511 whole entry, looked up): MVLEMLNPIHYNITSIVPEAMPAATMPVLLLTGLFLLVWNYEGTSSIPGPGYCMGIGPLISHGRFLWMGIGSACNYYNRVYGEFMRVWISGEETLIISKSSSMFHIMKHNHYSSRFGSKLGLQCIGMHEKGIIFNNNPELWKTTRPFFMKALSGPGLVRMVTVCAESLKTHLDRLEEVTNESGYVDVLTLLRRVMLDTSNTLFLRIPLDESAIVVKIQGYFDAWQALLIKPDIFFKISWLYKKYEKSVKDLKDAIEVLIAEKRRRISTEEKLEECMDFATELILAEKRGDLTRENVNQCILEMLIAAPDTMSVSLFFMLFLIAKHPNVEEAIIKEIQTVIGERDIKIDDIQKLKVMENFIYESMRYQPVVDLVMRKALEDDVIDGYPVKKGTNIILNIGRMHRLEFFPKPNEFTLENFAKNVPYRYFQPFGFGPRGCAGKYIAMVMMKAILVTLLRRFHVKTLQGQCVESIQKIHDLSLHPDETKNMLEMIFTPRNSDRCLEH

[11] = qHTS assay for identifying genotoxic compounds that show differential cytotoxicity against isogenic chicken DT40 cell lines with known DNA damage response pathways - Rad54/Ku70 mutant cell line (AID 743015); also: nearly all actives have a fitted effect of over 60% in size; also: potency is read from the fitted curve at half-maximal effect
[12] = target: Estrogen receptor (Homo sapiens) (UniProt P03372); test: qHTS assay to identify small molecule antagonists of the estrogen receptor alpha (ER-alpha) signaling pathway (AID 743069; active = well fitted curve in the direction sought with a large enough effect in the signal ratio in the repeat runs, not every such curve was filed as active; the % refers to the signal ratio)
Sequence of Estrogen receptor (Homo sapiens) (P03372 whole entry, looked up): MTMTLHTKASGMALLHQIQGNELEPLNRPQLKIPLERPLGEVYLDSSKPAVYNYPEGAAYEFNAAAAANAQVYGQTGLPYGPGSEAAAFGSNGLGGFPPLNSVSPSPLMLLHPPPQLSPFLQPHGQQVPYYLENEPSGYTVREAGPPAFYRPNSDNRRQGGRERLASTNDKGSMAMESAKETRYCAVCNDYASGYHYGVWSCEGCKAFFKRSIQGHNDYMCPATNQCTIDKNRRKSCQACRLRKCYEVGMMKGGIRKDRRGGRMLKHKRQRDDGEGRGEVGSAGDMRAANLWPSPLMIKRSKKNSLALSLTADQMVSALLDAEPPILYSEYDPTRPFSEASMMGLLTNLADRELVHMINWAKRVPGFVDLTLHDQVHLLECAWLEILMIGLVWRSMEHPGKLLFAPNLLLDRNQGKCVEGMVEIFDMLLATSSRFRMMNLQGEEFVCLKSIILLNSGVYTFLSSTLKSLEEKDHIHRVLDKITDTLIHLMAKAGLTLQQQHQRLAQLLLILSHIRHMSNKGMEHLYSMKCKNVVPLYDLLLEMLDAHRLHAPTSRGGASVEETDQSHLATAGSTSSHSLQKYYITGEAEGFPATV
Summary of the method: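 In this cell-based reporter format, GripTite HEK293 cells harbouring ER-alpha-UAS-bla were grown overnight with 2% charcoal-stripped FBS, dosed with DMSO-dissolved compounds, then challenged with 17beta-estradiol. After 18 hr at 37C, beta-lactamase activity was detected by FRET fluorescence.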

[13] = target: Estrogen receptor (Homo sapiens) (UniProt P03372); test: qHTS assay to identify small molecule agonists of the estrogen receptor alpha (ER-alpha) signaling pathway (AID 743075; calls by dose curve)
[14] = target: Estrogen receptor (Homo sapiens) (UniProt P03372); test: qHTS assay to identify small molecule agonists of the estrogen receptor alpha (ER-alpha) signaling pathway using the BG1 cell line (AID 743079); also: nearly all actives have a fitted effect of over 20% in size
[15] = qHTS assay to identify small molecule antagonists of the estrogen receptor alpha (ER-alpha) signaling pathway using the BG1 cell line (AID 743080; calls by dose curve; also: series mostly up to about 70 µM; nearly all actives have a fitted effect of over 25% in size)
Summary of the method: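 Antagonist mode: compounds in DMSO were pinned onto BG1-Luc-4E2 cells alongside 17beta-estradiol agonist, incubated 21.5 h, and ERE-driven luciferase measured with ONE-Glo. Cytotoxicity was multiplexed using CellTiter-Fluor fluorescence.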

[16] = target: Androgen receptor (Homo sapiens) (UniProt P10275); test: qHTS assay to identify small molecule antagonists of the androgen receptor (AR) signaling pathway (AID 743035; active = well fitted inhibition curve with a large enough effect in the signal ratio in the repeat runs, not every such curve was filed as active; the % refers to the signal ratio)
Sequence of Androgen receptor (Homo sapiens) (P10275 whole entry, looked up): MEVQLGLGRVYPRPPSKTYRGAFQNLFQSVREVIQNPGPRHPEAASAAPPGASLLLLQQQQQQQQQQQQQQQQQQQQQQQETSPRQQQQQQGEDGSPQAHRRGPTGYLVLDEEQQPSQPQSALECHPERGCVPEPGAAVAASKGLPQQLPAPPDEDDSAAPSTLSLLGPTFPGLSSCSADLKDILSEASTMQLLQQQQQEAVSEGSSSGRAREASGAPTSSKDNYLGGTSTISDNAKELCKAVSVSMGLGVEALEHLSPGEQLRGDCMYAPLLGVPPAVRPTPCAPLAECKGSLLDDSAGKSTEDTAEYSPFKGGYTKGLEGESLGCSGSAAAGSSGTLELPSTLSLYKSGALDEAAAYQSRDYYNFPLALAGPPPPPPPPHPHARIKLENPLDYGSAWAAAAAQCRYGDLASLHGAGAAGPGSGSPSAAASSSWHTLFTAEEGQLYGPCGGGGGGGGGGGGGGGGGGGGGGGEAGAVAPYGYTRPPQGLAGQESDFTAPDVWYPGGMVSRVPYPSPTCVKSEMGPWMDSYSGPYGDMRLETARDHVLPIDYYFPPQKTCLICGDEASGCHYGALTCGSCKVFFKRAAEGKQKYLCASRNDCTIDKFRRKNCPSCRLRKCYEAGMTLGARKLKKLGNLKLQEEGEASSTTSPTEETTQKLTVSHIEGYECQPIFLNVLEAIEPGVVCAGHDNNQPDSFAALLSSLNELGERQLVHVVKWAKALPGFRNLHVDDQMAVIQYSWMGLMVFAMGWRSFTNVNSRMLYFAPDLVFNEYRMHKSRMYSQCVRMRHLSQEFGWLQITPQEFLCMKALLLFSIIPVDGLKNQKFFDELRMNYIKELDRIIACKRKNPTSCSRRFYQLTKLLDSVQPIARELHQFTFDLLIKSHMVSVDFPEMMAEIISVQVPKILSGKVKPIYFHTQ
Summary of the method: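 Steps: seed AR-UAS-bla GripTite HEK293 cells, incubate 4 h at 37C; pin in test compound, then add agonist R1881; incubate 16 h at 37C; add LiveBLAzer B/G FRET substrate, 2 h at room temperature; read fluorescence.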

[17] = target: Androgen receptor (Homo sapiens) (UniProt P10275); test: qHTS assay to identify small molecule agonists of the androgen receptor (AR) signaling pathway (AID 743036; active = well fitted activation curve with a large enough effect in the signal ratio in the repeat runs, with a control signal flat, not every such curve was filed as active; the % refers to the signal ratio)
Summary of the method: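 Following a 4 h settling period, AR-UAS-bla HEK293 cells were dosed with compounds for 16 h at 37C. A 2 h room-temperature incubation with LiveBLAzer B/G FRET substrate preceded the fluorescence measurement.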

[18] = target: Androgen receptor (Homo sapiens) (UniProt P10275); test: qHTS assay to identify small molecule agonists of the androgen receptor (AR) signaling pathway using the MDA cell line (AID 743040; also: nearly all actives have a fitted effect of over 20% in size)
Summary of the method: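 Testing was done with the MDA-kb2 AR-luc line, a human breast carcinoma stably transfected with MMTV-luciferase containing AR and GR response elements. Cells were exposed 16 h at 37C before ONE-Glo luminescence detection.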

[19] = target: Androgen receptor (Homo sapiens) (UniProt P10275); test: qHTS assay to identify small molecule antagonists of the androgen receptor (AR) signaling pathway using the MDA cell line (AID 743042; also: nearly all actives have a fitted effect of over 55% in size)
Summary of the method: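 MDA-kb2 breast carcinoma cells carrying MMTV-luciferase (AR/GR responsive) were co-treated with compounds and the agonist R1881 for 16 h at 37C. Inhibition read as ONE-Glo luminescence; CellTiter-Fluor fluorescence measured in parallel for cytotoxicity.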

SMILES | outcome [1] | Potency [2] | Potency [3] | outcome [4] | Potency [5] | Potency [6] | Potency [7] | outcome [8] | Potency [9] | Potency [10] | Potency (Aromatase (Homo sapiens)) | Potency [11] | Potency [12] | outcome [13] | Potency [14] | outcome [15] | Potency [16] | outcome [17] | Potency [18] | outcome [19]
C=O | inactive | inactive | inactive | inactive | inactive | inactive | inactive | inactive | inactive | inactive | inactive |  |  |  |  |  |  |  |  | 
ClC(Cl)Cl | inactive | inactive | inactive | inactive | inactive | inactive | inactive | inactive | inactive | inactive | inactive |  |  |  |  |  |  |  |  | 
CC(C)OC(C)C | inactive | inactive |  | inactive | inactive | inactive | inactive | inactive | inactive | inactive | inactive | inactive | inactive | inactive | inactive | inactive |  |  |  | 
O=c1oc2c(O)c(O)cc3c(=O)oc4c(O)c(O)cc1c4c23 | inactive | inactive | inactive | inactive | inactive | inactive |  | inactive | inactive | inactive | inactive |  | inactive | inactive | inactive | inactive |  |  |  | 
COc1ccccc1OCC(O)COC(N)=O (stereo unspecified) | inactive | inactive | inactive | inactive | inactive | inactive | inactive | inactive | inactive |  | inactive |  | inactive | inactive | inactive | inactive |  |  |  | 
CC1=NN(c2cc(Cl)c(S(=O)(=O)O)cc2Cl)C(=O)C1N=Nc1ccc(S(=O)(=O)O)cc1 (stereo unspecified) | inactive | inactive |  | inactive | inactive | inactive | inactive | inactive | inactive | inactive | inactive | inactive |  |  |  |  |  |  |  | 
NC1=NCC2c3ccccc3Cc3ccccc3N12 (stereo unspecified) | inactive | 21.1 µM (active) | 26.6 µM (active) |  | inactive | inactive |  | inactive | inactive | inactive | inactive |  |  |  |  |  |  |  |  | 
CCCCCCCCCC#N | inactive | inactive |  | inactive | inactive | inactive | inactive | inactive | inactive | inactive | inactive | inactive | inactive | inactive | inactive | inactive |  |  |  | 
O=C1CCCc2ccccc21 | inactive | inactive | inactive | inactive | inactive | inactive | inactive | inactive | inactive | inactive | inactive |  | inactive | inactive | inactive | inactive |  |  |  | 
NC/C=C/C(=O)O | inactive | inactive | inactive | inactive | inactive | inactive | inactive | inactive | inactive | inactive | inactive |  |  |  |  |  |  |  |  | 
Cn1cnc2c(F)c(Nc3ccc(Br)cc3Cl)c(C(=O)NOCCO)cc21 | inactive | inactive |  | inactive | inactive |  |  | inactive | inactive | inactive | inactive | inactive |  |  |  |  | inactive | inactive | inactive | 
N#Cc1ccc(C(c2ccc(C#N)cc2)n2cncn2)cc1 | inactive | inactive | inactive | inactive | inactive | inactive | inactive | inactive | inactive | inactive |  |  | inactive | inactive | inactive | inactive | inactive | inactive | inactive | inactive
Cc1cccc(C)c1NC(=O)CN1CCCCCC1 | inactive | inactive | inactive | inactive | inactive | inactive | inactive | inactive | inactive | inactive | inactive |  | inactive | inactive | inactive | inactive |  |  |  | 
Cc1ccc([N+](=O)[O-])cc1Cl | inactive | inactive |  | inactive | inactive | inactive | inactive | inactive | inactive | inactive | inactive | inactive |  |  |  |  |  |  |  | 
COc1nc(C)nc(NC(=O)NS(=O)(=O)c2ccccc2OCCCl)n1 | inactive | inactive |  | inactive | inactive | inactive | inactive | inactive | inactive | inactive | inactive | inactive | inactive | inactive |  | inactive |  |  |  | 
CCCNC(C)C(=O)Nc1c(C)csc1C(=O)OC (stereo unspecified) | inactive | inactive |  | inactive | inactive | inactive | inactive | inactive | inactive | inactive | inactive | inactive | inactive | inactive | inactive | inactive |  |  |  | 
CCCCNc1cc(C(=O)O)cc(S(N)(=O)=O)c1Oc1ccccc1 | inactive | inactive |  | inactive | inactive | inactive | inactive | inactive | inactive | inactive | inactive | inactive |  |  |  |  |  |  |  | 
Cc1c(N)cccc1N | inactive | inactive |  | inactive | inactive | inactive | inactive | inactive | inactive | inactive |  | 14 µM (active) |  |  |  |  |  |  |  | 
CCOc1ccc(NC(N)=O)cc1 | inactive | inactive | inactive | inactive | inactive | inactive | inactive | inactive | inactive | inactive | inactive |  | inactive | inactive |  | inactive |  |  |  | 
